Screening data from PubChem.
KB-3-1 tox: kills parental KB-3-1 adenocarcinoma cells | KB-3-1 viability, CellTiter-Glo ATP luminescence, 72 h | Potency, µM (series often up to 46.1 µM), actives largely listed as cytotoxic | 400,000 tested, 1.4% active; note: nearly all actives have a fitted effect of over 60% in size
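Parental KB-3-1 viability, qHTS format: 72 h compound exposure, 37 °C; CellTiter-Glo; media-only wells and DMSO plates as controls; concentration-effect fits on corrected data.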
SW480 rerep: induces DNA re-replication in SW480 colon adenocarcinoma cells; SW480 DNA re-replication, Hoechst DNA content imaging, 48 h; Potency, µM (series often up to 46.1 µM), usual class: activators; 340,000 tested, 1.8% active; AID 624297; note: nearly all actives have a fitted effect of over 55% in size
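SW480 cells exposed to compounds for 48 hr at 37 C, 5% CO2, then Hoechst-stained 40 min. Nuclear DNA content imaged by fluorescence scanning (405 nm excitation, 500-530 nm emission); re-replication scored as increased high-intensity nuclei.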
HT1080NT lethal: kills 2HG-producing HT-1080-NT fibrosarcoma cells. AID 686970. HT-1080-NT fibrosarcoma viability, CellTiter-Glo ATP luminescence, 48 h. 360,000 tested, 1.6% active. Potency, µM (titrated, usually from 46.1 µM), most hits filed as cytotoxic;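 note: NT is the 2HG producing partner of a matched IDH1 knockdown line; nearly all actives have a fitted effect of over 55% in size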
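Fibrosarcoma NT cells, 750 per well in 5% FBS RPMI, were exposed to compound for 48 hours. Viability: CellTiter-Glo luminescence.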
HT1080 IDH1KD tx: kills HT-1080 cells with IDH1 knockdown | HT-1080 IDH1 knockdown viability, ATP luminescence, 48 h | Potency, µM (titrated, usually from 46.1 µM), hits mostly cytotoxic | 360,000 tested, 2% active | AID 686971
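IDH1KD HT-1080 cells, 750/well, RPMI + 5% FBS; compound pinned after 2 h settling; 48 h, 37 °C; CellTiter-Glo luminescence; % activity normalised to DMSO and no-cell wells; curves fitted, classed by r2 and efficacy.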
MCF10A rerep: DNA re-replication induction in MCF 10a cells | MCF 10A DNA re-replication, Hoechst nuclear intensity, 48 h | Potency, µM (doses to about 46.1 µM), actives largely listed as activators | 350,000 tested, 2.9% active; note: nearly all actives have a fitted effect of over 50% in size
KB-V1 cytotox: kills drug-selected multidrug resistant KB-V1 cells; KB-V1 MDR cells viability, CellTiter-Glo, 72 h; Potency, µM (titrated, usually from 46.1 µM), usual class: cytotoxic; 400,000 tested, 3.4% active; note: nearly all actives have a fitted effect of over 60% in size
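KB-V1 MDR subline cells in DMEM (phenol-red free, 10% FBS) exposed to compounds in qHTS concentration series for 72 h at 37 degrees C. Viability read by CellTiter-Glo luminescence; concentration-effect curves fitted after normalization and correction.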
Numbers stand for hits; n = inactive; u = inconclusive; x = no result shown; [ ] = remark or other dose. The list is not random: actives were taken first. Their share in the collection is about 8%. Calls come from the whole dose curve; as a rule, active = well fitted curve in the direction sought with a large enough effect; inconclusive = small, poorly fitted or top-dose-only effect, or another doubt; inactive = no such curve, though single readings can be large; an effect the other way counts as inactive or inconclusive.

SMILES	KB-3-1 tox	SW480 rerep	HT1080NT lethal	HT1080 IDH1KD tx	MCF10A rerep	KB-V1 cytotox
O=C(NCc1ccccc1)c1c(Cl)nc(Cl)c(Cl)c1Cl	16µM	6.5µM	10µM	7.3µM	18µM	n
COc1cc(OC)cc(C2=Cc3ccc(OC)cc3C(CC(C)=O)N2c2ccc(C#CC3(O)CCCCC3)cc2)c1 (configuration not stated)	u	x	n	n	x	n
CC(=O)Nc1ccc(Oc2ccccc2)cc1	n	n	n	n	n	n
COc1ccc(C)cc1N(C(=O)c1snc(C(N)=O)c1N)C(C(=O)NC1CCCCC1)c1ccc(C)o1 (configuration not stated)	u	u	u	u	n	20.6µM
C=C(C)COc1ccc(-c2nc(N)ncc2-c2ccc(Br)cc2)c(O)c1	20.6µM	u	u	n	23.1µM	u
CCOC(=O)c1c(C)[nH]c(C(=O)COC(=O)CNC(=O)c2ccc(Cl)cc2)c1C	n	x	n	n	n	4.1µM
COc1cc(C(=O)NCc2ccc(C)cc2)ccc1OCc1c(C)noc1C	n	n	n	n	n	n
Cc1ccc2nc3c(cc2c1)c(NS(=O)(=O)c1ccccc1)nn3CC(C)C	n	n	n	n	n	n
N#Cc1c(-c2ccccc2)c(C#N)c2nc3ccccc3n2c1N	n	n	n	n	n	n
COc1cc(/C=N/n2cnc3c(sc4nc(C)cc(C)c43)c2=O)ccc1O	n	u	n	n	n	n
O=C(O)CC/C(=C\c1cc([N+](=O)[O-])ccc1Cl)c1nc2ccccc2s1	n	n	n	n	n	n
CCN(CC)CCCNC(=O)c1ccc(OCC(=O)Nc2ccccc2C(F)(F)F)c(OC)c1	u	u	u	u	18.4µM	n
CCN(CC)C(=O)c1cccc(-c2csc(C(C)(O)c3ccc(OC)cc3)n2)c1 (configuration not stated)	11.6µM	x	5.8µM	u	x	u
O=C(/C=C\Nc1ccc2c(c1)OCO2)c1ccc2c(c1)OCO2	n	n	u	u	21µM	n
CCOC(=O)[C@]12CCCC=C1N(CCc1ccc(OC)c(OC)c1)C(=O)[C@H](CC(=O)NCCc1ccccc1OC)C2	n	x	n	n	x	13µM
O=C(c1ccccc1)n1nc(-c2ccccc2)nc1NCc1ccc(F)cc1	n	x	x	x	x	n
COc1ccc(OCC(=O)Nc2c(Cl)ccc3nsnc23)cc1	n	n	n	n	n	n
C=CCNC(=S)N1CCN(c2ccc([N+](=O)[O-])cc2)CC1	n	n	n	n	n	15µM
COc1ccccc1N1CCN(C(=O)c2nc(SC)ncc2Cl)CC1	4.1µM	x	x	x	x	4.1µM
O=C(NCCOc1ccc(F)cc1)C1CCC(=O)N(CC2CCCCC2)C1 (configuration not stated)	n	n	n	n	n	n
O=C(Nc1ccc(Oc2ccccc2)cc1)c1csc([C@@H]2C[C@H](O)[C@@H](CO)O2)n1	n	x	u	2.59µM	x	n
CCS(=O)(=O)N1Cc2ccccc2CC1C(=O)Nc1ncc(C)s1 (configuration not stated)	n	n	n	n	n	u
CC1CCN(C(C(=O)O)c2ccccc2)CC1 (configuration not stated)	n	n	n	n	n	n
CS(=O)(=O)Nc1cccc(NC(=O)C2Cc3c(-c4ccccc4)ccnc3O2)c1 (configuration not stated)	16µM	x	2.3µM	u	x	n
O=C(NCC1CCCO1)c1nn2c(C(F)(F)F)cc(-c3cc(Br)cs3)nc2c1Br (configuration not stated)	n	5.8µM	n	n	14.6µM	n
SMILES	KB-3-1 tox	SW480 rerep	HT1080NT lethal	HT1080 IDH1KD tx	MCF10A rerep	KB-V1 cytotox
Cc1cc(C)cc(NC(=O)CSc2nnc(Cc3cccn3C)n2-c2ccc(F)cc2)c1	n	n	n	n	n	n
O=C(NNC(=O)c1ccccc1O)c1ccc(S(=O)(=O)Nc2ccccc2F)cc1	u	n	23µM	u	u	n
COc1ccccc1NC(=S)N1CCC(c2nc3cc(C)c(C)cc3[nH]2)CC1	n	n	n	n	n	n
Cc1cc(C)cc(NC(=O)C2CCC(CNC(=O)[C@@H]3Cc4ccccc4CN3)CC2)c1 (some centres not stated)	n	18.4µM	n	n	u	n
O=C(Nc1ccc2c(c1)OCO2)N1CCN(C/C=C/c2ccccc2)CC1	n	n	n	n	n	21µM
Clc1ccc(-c2c[n+](Cc3ccc(Br)cc3)c3n2CCCCC3)cc1	u	n	u	u	n	n
COc1cccc(NC(C(=O)Nc2cccc(C(C)=O)c2)c2ccccc2)c1 (configuration not stated)	n	n	n	n	n	u
Cc1cc(C)cc(N(CC(=O)Nc2ccccc2-c2ccccc2)S(=O)(=O)c2ccccc2)c1	n	n	n	n	n	n
COc1ccc(CC(=O)Nc2ccccc2C(=O)N2CCOCC2)cc1OC	n	0.58µM	n	n	n	n
COc1ccc(S(=O)(=O)Nc2ccccc2OC)cc1NC(=O)CC1CC2CCC1C2 (configuration not stated)	n	n	n	n	u	21µM
COc1cccc(N2CCN(C3C4CC5CC(C4)CC3C5)CC2)c1 (configuration not stated)	n	n	n	n	u	u
CCOc1ccc(C2C=C(c3ccccc3)Nc3nnnn32)cc1 (configuration not stated)	n	n	n	n	n	n
COc1ccc([N+](=O)[O-])cc1NC1CCN(C(=O)c2cccs2)CC1	n	n	n	n	n	n
COc1ccc(Nc2nc(C)nc3sc4c(c23)CCC4)cc1O	u	u	u	n	u	5.8µM
CC1(C)N=C(N)N=C(N)N1c1ccccc1	u	n	3.66µM	1.64µM	u	u
Cc1cc(C2=NNC(=NC3CC3)SC2)c(C)n1Cc1ccco1	3.26µM	x	7.31µM	7.31µM	6.51µM	5.17µM
COc1cc(/C=N\NC(=O)c2sc(N)nc2C)cc(OC)c1OC	n	n	n	n	21µM	n
O=C(/C=C/c1ccco1)NC(=S)Nc1nc(-c2ccc(Cl)cc2)cs1	u	n	n	n	21µM	u
COCCOCC(=O)Nc1ccc(S(=O)(=O)Nc2cc(C)nc(C)n2)cc1	n	n	n	n	n	n
